PHOSPHO1 block = blocks human PHOSPHO1 phosphatase activity; Q8TCT1; recombinant PHOSPHO1, absorbance phosphatase assay; inhibition, % at 13.3 µM; actives 1.1% (n = 290,000); in the data active = inhibition above about 60%
Target sequence (Q8TCT1 whole entry, looked up): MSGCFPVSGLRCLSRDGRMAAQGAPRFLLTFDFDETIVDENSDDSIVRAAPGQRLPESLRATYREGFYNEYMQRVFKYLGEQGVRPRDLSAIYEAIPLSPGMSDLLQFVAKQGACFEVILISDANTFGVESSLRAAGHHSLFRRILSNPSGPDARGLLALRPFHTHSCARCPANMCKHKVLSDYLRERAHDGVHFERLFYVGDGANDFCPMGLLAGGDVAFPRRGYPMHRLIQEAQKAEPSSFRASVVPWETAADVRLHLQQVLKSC
eIF4H FP inh = inhibitors of RNA binding by human eIF4H; inhibition, % at 35 µM; eIF4H fluorescence polarization binding assay; actives 0.94% (n = 290,000);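 note: calls also rest on retests at 20 µM and on dose response follow-up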
CRFR2-BP antag = antagonists of CRF-binding protein/CRF-R2 receptor complex; HEK293 CRF-R2/CRF-BP, CRF-induced calcium fluorescence; inhibition, % at 11.8 µM; actives 0.59% (n = 350,000);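 active = inhibition of the ligand-induced calcium signal above about 50% at the single tested concentration, limit read from the data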
PABP1 MLLE inh = inhibitors of microRNA-mediated deadenylation, human PABP1 MLLE binding. AID 588489. inhibition, % at 20 µM. P11940. actives 0.36% (n = 360,000). GST-MLLE / FITC-PAM2 fluorescence polarization; in the data active = inhibition above about 35%, passing the limit was not always enough;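 note: plate controls were DMSO wells with GST-MLLE for no effect and wells lacking GST-MLLE protein for full effect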
PABP FP inh = PABP-poly(A) binding inhibition | AID 2014 | actives 1% (n = 290,000) | PABP-poly(A) RNA binding, fluorescence polarization | inhibition, % at 35 µM;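 note: calls also rest on retests at 20 µM and on dose response follow-up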
* hit, by the source's call; ? = inconclusive; . = not tested or not shown; + = active, no number. The list is not random: actives were taken first. Their share in the collection is about 2.6%. Unless noted, the rule behind the calls is not given here.

SMILES | PHOSPHO1 block | eIF4H FP inh | CRFR2-BP antag | PABP1 MLLE inh | PABP FP inh
COc1cc(/C=N/N=C2/NC(=O)C(Cc3ccc(F)cc3)S2)ccc1O (stereo not drawn) | -17 | 3 | 21 | -19 | -3
O=C(COC(=O)CCCOc1ccc(Cl)cc1Cl)Nc1cccc(Cl)c1 | 5 | -14 | -3 | -12 | 2
NC(=O)c1ccsc1NC(=O)COC(=O)Cc1ccccc1[N+](=O)[O-] | . | . | 11 | -21 | .
Cn1cc(-c2csc(C(C)(O)c3cccnc3)n2)cn1 (stereo not drawn) | . | . | . | 12 | .
Cc1ccc(S(=O)(=O)Nc2ccccc2C=Nc2cccc(C)c2C)cc1 | -3 | -5 | 29 | 0 | -6
COc1ccc(-c2nnc(SCC(=O)Nc3cc(C)on3)n2N)cc1OC | 75* | -2 | -2 | -31 | 3
Nn1c(SCc2ccccc2F)nnc1-c1ccccn1 | 24 | 4.1* | 4 | -8 | 61*
COc1cc(C(=O)NC2CC(C)(C)Cc3c2cnn3-c2ccccc2)cc(OC)c1OC (stereo not drawn) | 16 | 2 | 57* | 23 | 2
CC(C)(C)OC(=O)N[C@@H](Cc1ccccc1)C(=O)N1CCC(C(=O)NCC(=O)O)CC1 | 37 | -6 | -10 | 5 | -8
O=C(NC12CC3CC(CC(C3)C1)C2)c1cnccn1 | 26 | 10 | -8 | 46* | 12
Cc1ccc(S(=O)(=O)N2CCCCC2)cc1C(=O)NCCc1ccccc1 | -21 | -2 | 7 | 11 | -8
O=CNn1cnc2c(oc3nc(-c4ccccc4)cc(-c4ccco4)c32)c1=O | -5 | 51* | 21 | -2 | 14
O=S(=O)(O)c1cccc2c(N=Nc3ccc(O)c4ncccc34)cccc12 | 14 | 82* | 8 | 9 | 98*
CCCc1nc2c(C)cc(Br)cn2c1Cc1ccccc1 | . | . | . | 7 | .
CC1CN(C(c2ccco2)c2sc3ncnn3c2O)CC(C)O1 (stereo not drawn) | 100* | 26 | 82* | 34 | 25
CC(C)(C)OC(=O)N(CCc1ccccc1)Cc1cccc(OCc2cccc(NC(=O)C3CCCC3)c2)c1 | . | . | -13 | 3 | .
Cc1c(C(=O)N/N=C/c2ccc(-c3ccccc3[N+](=O)[O-])o2)sc(N)c1C#N | -25 | 73* | -19 | 1 | +
COCCOC(=O)c1[nH]c2c(c1C)C(=O)CC(c1ccccc1)C2 (stereo not drawn) | 19 | -5 | 9 | 11 | -12
CCn1c(CC(=O)Nc2cccc(Cl)c2Cl)nnc1SCCOc1ccc(OC)cc1 | 72* | 0 | -7 | -113 | 47
Cc1ccc(S(=O)(=O)/N=C2/NC(=O)/C(=C/c3ccc(Br)o3)S2)cc1 | 21 | 91 | 55* | -31 | -15
O=C(CN1C(=O)/C(=C2/SC(=S)N(CCS(=O)(=O)O)C2=O)c2ccccc21)Nc1cccc(C(F)(F)F)c1 | . | . | 0 | 14 | .
CCCNC(=O)c1ccc(CN2CCc3ccccc3C2)cc1 | 4 | 60 | 85* | -5 | 3
N#CC(=C=[N-])c1nc2ccccc2nc1-[n+]1cccc(NC(=O)c2cccs2)c1 | 24 | 54* | 7 | -8 | 54*
CC(C)NC(=O)CN1C(=O)CSc2ccc(S(=O)(=O)N3CCCC3)cc21 | 7 | 6 | 64* | -1 | -8
Oc1ccc(/C=N/N2CCCCC2)c(O)c1O | 18 | 55 | 9 | 36 | 45
SMILES | PHOSPHO1 block | eIF4H FP inh | CRFR2-BP antag | PABP1 MLLE inh | PABP FP inh
Cc1cccnc1C1=NOC(Cc2ccccc2)C(=O)N1Cc1ccc2c(c1)OCO2 (stereo not drawn) | . | . | . | 5 | .
COc1cccc(C(=O)N2CCC2(C)C(=O)NC(C)C)c1 (stereo not drawn) | . | . | . | 17 | .
O=c1oc2c3c4c(cc2s1)CCCN4CCC3 | 32 | 122* | -11 | 74* | 122*
CC(=O)OCCNc1cc(SCc2ccco2)c2nonc2c1[N+](=O)[O-] | 3 | 96 | 6 | 37 | 42
Cc1cc(C(=O)CSc2nc3ccccc3o2)c(C)n1CC1CCCO1 (stereo not drawn) | 93* | 52* | 5 | -7 | 68*
CCCc1nn2c(=O)cc(COc3ccc(NC(=O)c4ccco4)cc3)nc2s1 | 64* | -6 | 3 | 1 | 0
O=C(COC(=O)c1cc2c(s1)CCC2)Nc1ccc(F)cc1 | 4 | 97* | -13 | 4 | 35*
COc1cccc(C(O)c2ncc(-c3ccccc3Cl)[nH]2)c1 (stereo not drawn) | . | . | . | 2 | .
O=[N+]([O-])c1ccc(CSc2ccc(S(=O)(=O)N3CCCC3)cn2)cc1 | . | . | 15 | 32 | .
O=C(/C=C/c1ccco1)NC(=S)NNC(=O)c1ccco1 | 24 | 92 | -18 | 7 | 9.4*
CCN(CC(=O)Nc1ccc(OC)cc1)CC(=O)Nc1cccc(C#N)c1 | 10 | 11 | 0 | -4 | 8
C[C@]12c3[nH]c4cc(-c5ccco5)ccc4c3CCN1C(=O)[C@@H](CC(=O)NCc1cccc(C(F)(F)F)c1)C[C@@H]2C(=O)N1CCOCC1 | . | . | -4 | -5 | .
O=C(CSc1nnc(-c2cnccn2)n1Cc1ccco1)c1ccc(Cl)cc1 | 14 | -4 | -1 | 8 | -4
COC(=O)c1ccccc1NC(=S)NC(=O)c1ccc2c(c1)OCO2 | 18 | -5 | -4 | 42* | -2
COc1ccc(C#Cc2c(-c3ccccc3)n(-c3ccccc3)c3ccc(CO)cc23)cc1 | . | . | 118* | 0 | .
Cc1ccccc1NS(=O)(=O)c1ccc(C)c(C(=O)N2CCOCC2)c1 | 38 | 0 | 54* | 4 | -2
COc1ccccc1-c1cc(C(=O)NC(C)C)no1 | 60* | -17 | 27 | -1 | -3
O=c1[nH]c(CSc2nnc(-c3ccncc3)n2Cc2ccco2)nc2ccccc12 | 29 | -7 | -17 | 2 | 7
Cc1ccc(NC(=O)CCn2cc(C(F)(F)F)ccc2=O)cc1 | 44 | -3 | 122* | 9 | 1
Nc1c(N)c2ccccc2oc1=O | 2 | 13 | 3 | -4 | 32
COc1ccc(-n2ccnc(SCC(=O)NC3CCCC3)c2=O)cc1 | 17 | -1 | 1 | 41* | 10
C=CCNC(=S)NNC(=O)c1ccco1 | -16 | -8 | 3 | -13 | -1
O=C(OCc1cn([C@H]2CN(C(=O)C3CCCCC3)[C@@H](c3ccccc3)C[C@@H]2O)nn1)c1ccccc1 | . | . | -10 | 8 | .
O=C(/C=C/c1ccco1)NC(=S)Nc1ccc(N2CCCC2)cc1 | 12 | 93* | 7 | 36* | 1.9*
CC12CCC(=O)N1C(C(=O)OCC(=O)Nc1sccc1C#N)CS2 (stereo not drawn) | 39 | 64* | -1 | 15 | 99*
SMILES | PHOSPHO1 block | eIF4H FP inh | CRFR2-BP antag | PABP1 MLLE inh | PABP FP inh
CCOC(=O)CN1C(=O)/C(=C2\SC(=S)N(NC(=O)c3cccnc3)C2=O)c2ccccc21 | 34 | 6 | 3 | 43* | 21
CCn1c(-c2ccccc2Cl)nn(CC(=O)Nc2ccc(OC)cc2)c1=S | 38 | 4 | 14 | 9 | 3
CCCN1CCN(C2CCCCC2NS(=O)(=O)c2ccc(Cl)cc2)CC1 (stereo not drawn) | 6 | -8 | 51* | -10 | -1
O=S(=O)(c1ccc2ccccc2c1)N1CCN(c2ccc(O)cc2)CC1 | . | . | -9 | -5 | .
CC(=O)c1c(C)[nH]c(C(=O)CSc2nnc(-c3ccco3)n2Cc2ccccc2)c1C | 62* | -7 | 4 | -78 | -5
Cc1noc(NS(=O)(=O)c2ccc(NC(=O)COc3ccccc3)cc2)c1C | 19 | -2 | 1 | 5 | -3
CN(C)C(CNC(=O)c1cccc(S(=O)(=O)Nc2ccccc2Cl)c1)c1ccco1 (stereo not drawn) | . | . | -5 | 7 | .
